Screening results as filed in PubChem BioAssay.
G9a block – blocks human histone lysine methyltransferase G9a; G9a H3K9 monomethylation, AlphaScreen, 2 h; AID 504332; Q96KQ7; hit rate 8.8% among 350,000; Potency, µM (doses to about 102 µM), actives largely listed as inhibitors; note: nearly all actives have a fitted effect of over 75% in size
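Step 1: enzyme (final 20 nM) with compound, 15 min RT. Step 2: substrate peptide 500 nM and SAM 20 uM, 2 h RT. Step 3: anti-H3K9me1 antibody and AlphaScreen beads, 10 min, then plate read.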
HP1b chromo inh – inhibitors of HP1-beta chromodomain binding to methylated histone tails | P83916 | AlphaScreen HP1-beta / biotin-H3K9me3 peptide binding | Potency, µM (doses to about 114 µM), actives largely listed as inhibitors | hit rate 0.56% among 390,000; note: nearly all actives have a fitted effect of over 70% in size
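Compound inhibition of the preformed complex between 50 nM HP1-beta and 50 nM biotinylated H3K9me3 peptide was read by AlphaScreen. Buffer was PBS pH 7.4 with 0.01% Tween-20. Incubations ran 30 min at room temperature, with 10 ug/mL donor/acceptor beads.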
JMJD2A Tudor – JMJD2A Tudor domain (human) inhibition. AlphaScreen JMJD2A-Tudor / H3K4me3 peptide binding. Potency, µM (top dose mostly 114 µM), hits mostly inhibitors. AID 504339. hit rate 4.4% among 390,000; note: nearly all actives have a fitted effect of over 50% in size
Six1-Eya2 blk – Six1/Eya2 interaction inhibition. hit rate 0.56% among 360,000. Q15475+O00167. activity change, % (no concentration beside the values). AID 651725. AlphaScreen GST-Six1/His-Eya2 binding, biochemical; hits give low values; in the data active = activity change below about -65%; inconclusive = mostly about -30% to -63%
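AlphaScreen luminescence read after one hour at 37 °C in darkness. Pin-transferred compounds met GST-Six1 and His-Eya2 protein (5X stock 250 nM/500 nM) plus glutathione donor and Ni-chelate acceptor beads (5X, 50 ug/mL).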
BAZ2B inh – blocks human BAZ2B; Potency, µM (doses to about 114 µM), most hits filed as inhibitors; AID 504333; AlphaScreen BAZ2B-H3K14Ac peptide displacement; Q9UIF8; hit rate 4.4% among 360,000; note: nearly all actives have a fitted effect of over 60% in size
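AlphaScreen luminescence quantifies BAZ2B engagement of H3K14Ac peptide; the protein and biotinylated peptide are both at 50 nM final, buffer PBS pH 7.4 with 0.01% Tween-20, all steps at room temperature.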
CtBP-E1A blk – inhibitors of CtBP/E1A interaction. AlphaScreen GST-E1A/His-CtBP binding, 1536-well; hits give low values. activity change, % (no concentration beside the values). hit rate 0.49% among 340,000; in the data active = activity change below about -65%; inconclusive = mostly about -30% to -63%
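AlphaScreen with 125 nM GST-E1A and 125 nM His-CtBP (5X stocks) in Tris pH 8.0, 300 mM NaCl, BSA, Tween 20, TCEP. Compounds preincubated 2 h at 37 deg C, then glutathione donor/nickel acceptor beads added for 1 h at 37 deg C in dark.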
A number is an active result; 0 = inactive; ? = inconclusive; - = no result shown; [ ] = remark or other dose. An excerpt weighted towards active compounds, which were near 10% of everything screened. Unless noted, calls come from the whole dose curve; as a rule, active = well fitted inhibition curve with a large enough effect; inconclusive = small, poorly fitted or top-dose-only effect; inactive = no such curve, though single readings can be large or run the other way.

SMILES	G9a block	HP1b chromo inh	JMJD2A Tudor	Six1-Eya2 blk	BAZ2B inh	CtBP-E1A blk
CCN(CC)CCn1c(NCc2ccc(C)o2)nc2ccccc21	50µM	0	?	0	?	0
COc1cc(OC)c(CN2CCCN(C)CC2)cc1Br	-	?	1.4µM	0	79µM	0
CCC(C)(C)NC(=O)C(c1cccc(OC)c1)N(C(=O)CNC(=O)c1cccs1)c1cccnc1 (stereo not given)	0	0	0	0	0	0
Cc1cc(NC(=O)Nc2ccccc2F)ccc1Br	0	0	0	0	0	0
Cc1cc(=O)oc(C)c1C(=O)N1CCN(C(c2ccccc2)c2ccccc2)CC1	50µM	0	0	0	0	0
CCc1ccc(C(=O)c2cnc3ccc(F)cc3c2S(=O)(=O)c2ccccc2)cc1	?	0	0	-	?	-
CCc1ccc(-n2c(C)cc(/C=N/NC(=O)c3ccncc3)c2C)cc1	-	0	?	0	39.8µM	0
O=C(NCc1ccccn1)c1ccc(Cl)c(S(=O)(=O)Nc2ccccc2C(=O)NCc2ccccn2)c1	50µM	0	0	?	0	?
CC(NC(=O)c1cccc(NC(=O)c2nsc3ccccc23)c1)c1ccccc1 (stereo not given)	0	0	0	-	0	-
CCOc1ccc(C(=O)N2CCN(C(=O)c3ccco3)CC2)cc1OCC	0[12.7 µM]	0	0	0	0	0
COc1ccc(C(=O)NCC(c2ccc3c(c2)OCO3)N2CCN(c3ccc(OC)cc3)CC2)cc1 (stereo not given)	6.3µM	0	?	?	?	0
O=C(CN1C(=O)NC2(CCCC2)C1=O)Nc1cc(C(F)(F)F)ccc1N1CCCCC1	45µM	0	0	0	0	0
COc1cc(/C=C/C(=O)OCC(=O)Nc2cc(S(=O)(=O)N3CCCCC3)ccc2C)ccc1O	0	0	0	0	0	0
COCCn1c(=O)c(-c2cc(F)cc(F)c2)nc2cnc(N(C)C)nc21	0[0.501 µM]	-	-	-	-	-
O=C(C[n+]1ccc(C(=O)N/N=C/c2ccc(Cl)cc2Cl)cc1)c1ccccc1	50µM	0	?	0	0	0
CCN(CC)c1ccc(NC(=O)CCCCCN2C(=O)c3ccccc3C2=O)cc1	2.5µM	?	25µM	?	45µM	0
COc1ccc(O[C@H]2C=C[C@@H](c3ccccc3)O[C@@H]2COC(=O)CCC(C)=NO[C@@H]2O[C@H](COC(C)=O)[C@@H](OC(C)=O)[C@H](OC(C)=O)[C@H]2OC(C)=O)cc1	50µM	-	-	-	0	-
Cc1ccc(NC2=Nc3ccccc3CS2)cc1	10µM	0	?	0	0	0
Cc1ccc(/C(O)=C2/C(=O)C(=O)N(CCCn3ccnc3)C2c2cccnc2)cc1 (stereo not given)	-	0	0	0	-	0
Cc1c(NC(=O)c2cnc(Cl)c(Cl)c2)c(=O)n(-c2ccccc2)n1C	0	0	0	0	0	0
CC(=O)NCCNC(=O)CCCc1nnc2n(CC(C)C)c(=O)c3sccc3n12	0	0	0	-	0	-
COc1ccccc1OCc1nc(C#N)c(N2CCCC2)o1	0	0	0	0	0	0
Cc1cc(=O)n(Cc2cccc(Br)c2)c2c1c(C)nn2-c1ccccc1	0	0	0	-	0	-
Nc1c(C(=O)Nc2ccc(Cl)cc2)sc2nc(N3CCOCC3)c3c(c12)CCCC3	22µM	0	0	0	0	-
COc1ccc2[nH]c(=O)c(CN(C(=O)c3ccccn3)C3CCCCC3)cc2c1	28µM	0	0	0	0	0
SMILES	G9a block	HP1b chromo inh	JMJD2A Tudor	Six1-Eya2 blk	BAZ2B inh	CtBP-E1A blk
CCOC(=O)C1Nc2ccc(C(F)(F)F)cc2C2c3ccccc3CC12 (stereo not given)	-	0	0	0	-	-
CC(C)(C)C#CCn1c(/C=[N+](\[O-])C2CCCCC2)nc2ccccc21	-	0	?	0	50µM	0
CC(C)(C)c1ccc(C2(C)NC(=O)NC2=O)cc1 (stereo not given)	0	0	0	0	0	0
O=[N+]([O-])c1ccccc1CN1CCN(Cc2c[nH]c3ccccc23)CC1	32µM	?	10µM	0	50µM	0
COc1cc(CN2CCCC(C)C2)ccc1OCc1ccccc1 (stereo not given)	-	0	0	0	0	0
Cc1ccc(CN2CCc3nc(Nc4ccc5c(c4)OCCO5)ncc3C2)cc1	0[12.7 µM]	?	45µM	-	40µM	-
Cc1csc(N=Cc2ccc([N+](=O)[O-])o2)n1	-	-	-	?	-	0
CCc1cccc(OCCCCNCCO)c1	10µM	0	0[11.4 µM]	0	56µM	0
CC(=O)N1CCN(c2cc3c(cc2F)c(=O)c(C(=O)O)cn3C2CC2)CC1	50µM	0	0	0	0	-
S=C(NCCc1ccccc1)NCCN1CCOCC1	0	0	0	0	0	0
Cc1cc(C)n(-c2nnc3c4ccccc4n(C)c3n2)n1	0	0	79.4µM	0	11.2µM	0
